This is an account of results in PubChem BioAssay (NCI).

Some test systems named below: T-47D breast; BT-549 breast; MDA-MB-435 melanoma; SW-620 colon; MCF7 breast; HCT-116 colon; HCC-2998 colon; KM12 colon.
Test in all cases: NCI-60 one-dose screen, 48 h (100 = growth as untreated, 0 = no growth, -100 = all killed)
Holding throughout (settings): 10 µM unless noted

About 83,000 compounds went through this panel and 20% of them were active in at least one assay; those are over-represented in the sample as a whole.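 Results are percent growth after 48 hours of single-concentration exposure. 100 means growth as in untreated cells, lower positive values show inhibition; negative values down to -100 show cell death.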 A number with no mark means an inactive call. Activity calls are given as the source filed them. How the source made its calls: active means growth percent below 10; inactive means the rest.

In the case of `CCOc1cc(/C=C/C(=O)C(C(=O)/C=C/c2ccc(OC(=O)CNc3nnc(C)s3)c(OCC)c2)C(=O)CNc2nnc(C)s2)ccc1OC(=O)CNc1nnc(C)s1`, the growth in the assay with T-47D breast is 68.2%; in the assay on BT-549 breast, -56.2% (active); in the assay with MDA-MB-435 melanoma, -8.14% (active); in the assay with SW-620 colon it was -64.8% (active); with MCF7 breast, -6.02% (active); with HCT-116 colon, -77.7% (active). Besides, the figures for the growth in the assay on HCC-2998 colon and in the assay with KM12 colon were -64.8% (active) and -64.4% (active), respectively.

For `CC(=O)Nc1c(Cl)cc2c(c1Cl)Cc1ccccc1-2`, the growth with T-47D breast was 89.5%; in the assay with BT-549 breast, 98.8%; in the assay on MDA-MB-435 melanoma it was 122%; in the assay with SW-620 colon it was 103%; in the assay with MCF7 breast it was 91.1%; in the assay with HCT-116 colon it was 99.1%. The growth is 107% in the assay with HCC-2998 colon and 97.2% in the assay on KM12 colon.

As to `CO[C@H]1/C=C/O[C@@]2(C)Oc3c(C)c(O)c4c(O)c(c(/C=N/N5C(C)CN(Cc6ccc(C#N)cc6)CC5C)c(O)c4c3C2=O)NC(=O)/C(C)=C\C=C\[C@H](C)[C@H](O)[C@@H](C)[C@@H](O)[C@@H](C)[C@H](OC(C)=O)[C@@H]1C` (stereo not given in full), the growth in the assay on T-47D breast was 18.1%; in the assay on BT-549 breast it was -0.569% (active); in the assay on MDA-MB-435 melanoma, 26.1%; in the assay with SW-620 colon, 31.5%; with MCF7 breast, 11.9%; in the assay on HCT-116 colon it was 18.5%. Besides, the growth is 2.4% (active) in the assay on HCC-2998 colon and 15.8% with KM12 colon.

As for `C=C1CCC2C3(C)COC(c4ccccc4)OC3CCC2(C)C1C/C=C1/C(=O)OCC1OC(C)=O` (stereo not given), the growth in the assay on T-47D breast is 71.1%; with BT-549 breast, 103%; in the assay on MDA-MB-435 melanoma it was 88.6%; in the assay with SW-620 colon, 41.4%; with MCF7 breast it was 24.9%; in the assay with HCT-116 colon it was 24.9%. The growth in the assay with HCC-2998 colon is 107%; with KM12 colon it was 84.4%.

Turning to `Nc1ccc2c(c1)Cc1cc(Cl)c(Cl)cc1-2`, the growth with T-47D breast was 85.3%; with BT-549 breast, 60.4%; with MDA-MB-435 melanoma, 28.1%; in the assay with SW-620 colon it was 38.1%; in the assay on MCF7 breast, 30%; in the assay with HCT-116 colon, 49.5%. Moreover, the growth in the assay with HCC-2998 colon is 66.4%; with KM12 colon it was 52.2%.

`C/C=C(/C(=C/C)c1ccc(O)cc1)c1ccc(O)cc1`: the growth in the assay with T-47D breast was 53.5%; with BT-549 breast, 40.7%; in the assay with MDA-MB-435 melanoma, -40.2% (active); in the assay on SW-620 colon, 25.6%; in the assay on MCF7 breast, 20.6%; with HCT-116 colon, 27%. For the same compound, the growth in the assay with HCC-2998 colon is 61.7%; in the assay with KM12 colon it was 20.3%.

For `O[N+]1=CC=CCC1=S.On1ccccc1=S.[Zn]`, the growth in the assay with T-47D breast is -84.9% (active); in the assay on BT-549 breast, -84% (active); in the assay on MDA-MB-435 melanoma, -82.8% (active); with SW-620 colon, -77.2% (active); in the assay with MCF7 breast, -75.6% (active); in the assay with HCT-116 colon, -88.1% (active). The growth was -76.3% (active) in the assay with HCC-2998 colon and -88.3% (active) with KM12 colon.

In the case of `Cc1cccc2nnc(-c3ccccc3)n12`, the growth in the assay with T-47D breast was 115%; in the assay on BT-549 breast it was 98.9%; in the assay on MDA-MB-435 melanoma it was 112%; in the assay with SW-620 colon, 112%; in the assay on MCF7 breast, 97%; in the assay on HCT-116 colon it was 104%. Further, the growth is 102% in the assay on HCC-2998 colon and 108% in the assay on KM12 colon.

Turning to `COc1cccc2c1C(=O)c1c(O)c3c(c(O)c1C2=O)C[C@@](O)(C(C)=O)C[C@@H]3O[C@H]1C[C@H](N)[C@H](O)[C@H](C)O1`, the growth with T-47D breast is -12.2% (active); with BT-549 breast, -58.8% (active); in the assay on MDA-MB-435 melanoma it was -98.7% (active); with SW-620 colon, -12.8% (active); with MCF7 breast, 0% (active); in the assay with HCT-116 colon it was 0.333% (active). In addition, the results for the growth in the assay with HCC-2998 colon and in the assay with KM12 colon were -70.4% (active) and -14.9% (active), respectively.

`CC1C(C)N(C(=O)CCl)c2ccccc2N1C(=O)CCl` (stereo not given): the growth is -42% (active) with T-47D breast; -86.4% (active) in the assay with BT-549 breast; -20.9% (active) in the assay on MDA-MB-435 melanoma; -81.7% (active) in the assay with SW-620 colon; -49.4% (active) in the assay on MCF7 breast; -93.2% (active) in the assay with HCT-116 colon. Also, the figures for the growth in the assay on HCC-2998 colon and in the assay on KM12 colon were -93.9% (active) and -91.7% (active), respectively.

`COc1cc(/C=C/C(=O)C(C(=O)/C=C/c2ccc(OC(=O)CCNc3nnc(C)s3)c(OC)c2)C(=O)CCNc2nnc(C)s2)ccc1OC(=O)CCNc1nnc(C)s1`: the growth is 41.4% in the assay with T-47D breast; -44% (active) with BT-549 breast; -27.5% (active) with MDA-MB-435 melanoma; -19.5% (active) with SW-620 colon; 8.2% (active) in the assay with MCF7 breast; -31.6% (active) in the assay on HCT-116 colon. Moreover, the growth is -46.7% (active) with HCC-2998 colon and -39.2% (active) in the assay with KM12 colon.

On to `Cc1c2oc3c(C)ccc(C(=O)OC(C)C4NC(=O)C(C(C)C)N(C)C(=O)CN(C)C(=O)C5CCCN5C(=O)C(C(C)C)NC4=O)c3nc-2c(C(=O)OC(C)C2NC(=O)C(C(C)C)N(C)C(=O)CN(C)C(=O)C3CCCN3C(=O)C(C(C)C)NC2=O)c(N)c1=O` (stereo not given), for which the growth is 5.74% (active) with T-47D breast; -38.1% (active) in the assay on BT-549 breast; -71.1% (active) in the assay on MDA-MB-435 melanoma; 3.76% (active) in the assay with SW-620 colon; 5.55% (active) in the assay on MCF7 breast; 7.39% (active) in the assay with HCT-116 colon. Moreover, the values for the growth with HCC-2998 colon and in the assay on KM12 colon were -34.4% (active) and 0.674% (active), respectively.

On to `COc1cccc(-c2nc(-c3ccc(N)cc3)co2)c1`, for which the growth is 105% with T-47D breast; 110% with BT-549 breast; 93.3% with MDA-MB-435 melanoma; 113% with SW-620 colon; 98.9% in the assay on MCF7 breast; 91.5% in the assay on HCT-116 colon. The growth was 122% with HCC-2998 colon and 99.2% in the assay with KM12 colon.

Consider `CN(C)CCCN=c1cc2c(=O)n(CCCN(C)C)c(=O)c3c(NCCCN(C)C)cc4c(O)n(CCCN(C)C)c(=O)c1c4c3-2`, for which the growth in the assay with T-47D breast was -1.16% (active); in the assay on BT-549 breast, 37%; in the assay with MDA-MB-435 melanoma it was -52.8% (active); with SW-620 colon, -14.6% (active); with MCF7 breast it was 0.771% (active); with HCT-116 colon, -29.7% (active). For the same compound, the growth in the assay on HCC-2998 colon is 13.8%; in the assay with KM12 colon, 3.01% (active).

For `COc1cc(-c2n[nH]nc2-c2ccccn2)cc(OC)c1OC`, the growth in the assay on T-47D breast was 87.2%; with BT-549 breast, 117%; in the assay on MDA-MB-435 melanoma it was 106%; in the assay with SW-620 colon it was 106%; in the assay with MCF7 breast, 96.2%; in the assay on HCT-116 colon, 104%. Further, the values for the growth in the assay with HCC-2998 colon and in the assay on KM12 colon were 105% and 102%, respectively.
